# Assay results taken from the supplement of paper PMC8728848.
# The sample as a whole holds a higher share of the strongest signals than the screen did.
# B1: RBMC2 (Vibrio cholerae) (protein)
# chain: KISVRSGFAIDAIGASASTLVGGTGGNLNAAVNVKDIKAIDLTWGKYYWGGYHLLALDFRMSNGSVISMGSKNYAYSKQTERFTVPAGSRIKGIKAWTAGWLLDGVQFELA
# Key:
# Experiment in all cases: glycan array binding signal (z-score within array); higher = stronger binding
# Settings in all cases: glycan notation: IUPAC condensed, linker removed
# [1] = target: GlcNAc(b1-2)[GlcNAc(b1-6)]Man(a1-6)[GlcNAc(b1-2)Man(a1-3)]Man(b1-4)GlcNAc(b1-4)[Fuc(a1-6)]GlcNAc
# How it was run: (§1)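 The binding signal is a Z-score computed within each array. Data were drawn from 3228 arrays in the Consortium for Functional Glycomics database, restricted to those with a known protein sequence. Scores were averaged over arrays of the same protein sequence at different concentrations or buffers, and over linkers, and negative values can be taken as non-binding.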
# [2] = target: GlcNAc(b1-3)Gal(b1-4)GlcNAc(b1-2)Man(a1-3)[GlcNAc(b1-3)Gal(b1-4)GlcNAc(b1-2)Man(a1-6)]Man(b1-4)GlcNAc(b1-4)[Fuc(a1-6)]GlcNAc
# How it was run: as §1
# [3] = target: GlcNAc(b1-3)Gal(b1-4)GlcNAc(b1-3)Gal(b1-4)GlcNAc(b1-3)Gal(b1-4)GlcNAc(b1-3)Gal(b1-4)GlcNAc(b1-2)Man(a1-3)[GlcNAc(b1-3)Gal(b1-4)GlcNAc(b1-3)Gal(b1-4)GlcNAc(b1-3)Gal(b1-4)GlcNAc(b1-3)Gal(b1-4)GlcNAc(b1-2)Man(a1-6)]Man(b1-4)GlcNAc(b1-4)[Fuc(a1-6)]GlcNAc
# How it was run: as §1
# [4] = target: GlcNAc(b1-3)Gal(b1-4)GlcNAc(b1-3)[GlcNAc(b1-3)Gal(b1-4)GlcNAc(b1-3)]GalNAc
# How it was run: as §1
# [5] = target: GlcNAc(b1-6)GalNAc
# How it was run: as §1
# [6] = target: Man(a1-2)Man(a1-3)[Man(a1-2)Man(a1-6)]Man
# How it was run: as §1
# [7] = target: Man(a1-3)[Man(a1-6)]Man(b1-4)GlcNAc(b1-4)GlcNAc
# How it was run: as §1
# [8] = target: Neu5Ac(a2-3)Gal(b1-3)GlcNAc(b1-2)Man(a1-3)[Neu5Ac(a2-3)Gal(b1-3)GlcNAc(b1-2)Man(a1-6)]Man(b1-4)GlcNAc(b1-4)GlcNAc
# How it was run: as §1
# [9] = target: Neu5Ac(a2-3)Gal(b1-3)[GlcNAc(b1-6)]GalNAc
# How it was run: as §1
# [10] = target: Neu5Ac(a2-3)Gal(b1-4)[Fuc(a1-3)]GlcNAc(b1-6)[Neu5Ac(a2-3)Gal(b1-3)]GalNAc
# How it was run: as §1
# [11] = target: Neu5Ac(a2-3)[Neu5Ac(a2-6)]GalNAc
# How it was run: as §1
# [12] = target: Neu5Ac(a2-6)Gal(b1-4)GlcNAc(b1-2)Man(a1-3)Man(b1-4)GlcNAc(b1-4)GlcNAc
# How it was run: as §1
# [13] = target: Neu5Ac(a2-6)Gal(b1-4)GlcNAc(b1-2)Man(a1-3)[Man(a1-6)]Man(b1-4)GlcNAc(b1-4)GlcNAc
# How it was run: as §1
# [14] = target: Neu5Ac(a2-6)Gal(b1-4)GlcNAc(b1-2)Man(a1-3)[Neu5Ac(a2-3)Gal(b1-4)GlcNAc(b1-2)Man(a1-6)]Man(b1-4)GlcNAc(b1-4)GlcNAc
# How it was run: as §1
# [15] = target: Neu5Ac(a2-6)Gal(b1-4)GlcNAc(b1-2)Man(a1-3)[Neu5Ac(a2-6)Gal(b1-4)GlcNAc(b1-2)Man(a1-6)]Man(b1-4)GlcNAc(b1-4)[Fuc(a1-6)]GlcNAc
# How it was run: as §1
# [16] = target: Neu5Ac(a2-6)Gal(b1-4)GlcNAc(b1-2)Man(a1-6)[Gal(b1-4)GlcNAc(b1-2)Man(a1-3)]Man(b1-4)GlcNAc(b1-4)GlcNAc
# How it was run: as §1
# [17] = target: Neu5Ac(a2-6)Gal(b1-4)GlcNAc(b1-2)[Neu5Ac(a2-6)Gal(b1-4)GlcNAc(b1-4)]Man(a1-3)[GlcNAc(b1-4)][Neu5Ac(a2-6)Gal(b1-4)GlcNAc(b1-2)[Neu5Ac(a2-6)Gal(b1-4)GlcNAc(b1-6)]Man(a1-6)]Man(b1-4)GlcNAc(b1-4)GlcNAc
# How it was run: as §1
# [18] = target: Neu5Ac(a2-6)Gal(b1-4)GlcNAc(b1-6)[Gal(b1-3)GlcNAc(b1-3)]Gal(b1-4)Glc
# How it was run: as §1
binder,measurement,setting,value
B1,glycan array binding signal (z-score),[1],-0.178
same,glycan array binding signal (z-score),[2],3.51
same,glycan array binding signal (z-score),[3],1.92
same,glycan array binding signal (z-score),[4],-0.222
same,glycan array binding signal (z-score),[5],-0.19
same,glycan array binding signal (z-score),[6],-0.48
same,glycan array binding signal (z-score),[7],4.41
same,glycan array binding signal (z-score),[8],-0.017
same,glycan array binding signal (z-score),[9],-0.155
same,glycan array binding signal (z-score),[10],-0.025
same,glycan array binding signal (z-score),[11],-0.245
same,glycan array binding signal (z-score),[12],-0.132
same,glycan array binding signal (z-score),[13],12.3
same,glycan array binding signal (z-score),[14],3.39
same,glycan array binding signal (z-score),[15],3.57
same,glycan array binding signal (z-score),[16],3.52
same,glycan array binding signal (z-score),[17],-0.425
same,glycan array binding signal (z-score),[18],-0.398
